The record followed here is PubChem BioAssay AID1878 (Sanford-Burnham Center for Chemical Genomics, 2009).

The whole screen tested about 1,000 compounds, of which about 200 (20%) were called active. The list is a sample of the results. Potency and affinity values are given separately. A number with no mark means an inactive call. Rule as the data show it: active = inhibition above about 55%; inactive = the rest.

For this assay, the target named is Dual specificity protein phosphatase 3 (Homo sapiens) (UniProt P51452). As to the kind of experiment: VHR1 phosphatase inhibitors, biochemical (AID 1878). As to conditions: recombinant VHR phosphatase, fluorogenic substrate; at 13.3 µM; active compounds read high.
Chain of Dual specificity protein phosphatase 3 (Homo sapiens) (P51452 whole entry, looked up): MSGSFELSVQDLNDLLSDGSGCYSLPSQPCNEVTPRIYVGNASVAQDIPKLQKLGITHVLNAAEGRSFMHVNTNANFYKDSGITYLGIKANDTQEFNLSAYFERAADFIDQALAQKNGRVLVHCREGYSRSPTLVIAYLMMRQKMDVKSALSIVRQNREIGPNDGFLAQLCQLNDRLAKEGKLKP
The inhibition is the relative decrease from the control value, in per cent. With `COc1cc(/C=C2\SC(=O)N(Cc3ccc(F)cc3)C2=O)cc([N+](=O)[O-])c1O`, the inhibition was 53% (active). Turning to `CCOc1ccc(CNS(=O)(=O)c2cc(CN3C(=O)c4cccnc4C3=O)ccc2OC)cc1`, the inhibition was -2.7%. Regarding `Cn1c(=O)[nH]c(=O)c2c1nc(N1CCNCC1)n2Cc1ccccc1Cl`, the inhibition is 0.7%.

For `CCc1nn(CC(=O)NCCCN(C)C2CCCCC2)c(=O)c2cc3occc3n12`, the inhibition was 7.4%.

Take `CN(C)CCN(Cc1ccccc1)C(=O)C1CCN(c2ncnc3c2nc2n3CCCCC2)CC1`: the inhibition was -3.7%. For `O=c1[nH]c(NCCO)nnc1Cc1ccccc1`, the inhibition is -18.8%. Turning to `Oc1cccc2ccc(/C=C/c3ccccc3Cl)nc12`, the inhibition is -3.4%.

In the case of `Cc1ccc(NC(=S)c2ccc3ccccc3n2)c(C)c1`, the inhibition is 5.5%. The figure for `Cc1cc(OCc2cc(C(=O)N(C)CCCN3CCOCC3)no2)cc(C)c1Cl` is -10.5%; for `O=C(CSc1nc2ccccc2n1CCc1ccccc1)c1ccc(O)c(O)c1` it is 98.7% (active). As for `COc1ccc(O)c(CN2CCN(CCCc3ccccc3)C(CCO)C2)c1` (configuration not stated), the inhibition is -8%.

Consider `CC1CCN(Cc2nnnn2CCCC(=O)N(C)C(C)c2ccccn2)CC1` (configuration not stated), for which the inhibition is 7.9%. In the case of `CCCCCc1nnc(NC(=O)Cc2ccc([N+](=O)[O-])cc2)s1`, the inhibition was 4.4%. With `CCCN1CCN(CCNC(=O)Nc2cc(C)ccc2C)CC1`, the inhibition is -9.3%.

Regarding `C/C(=N\NC(=O)c1c(C)nc2ccccn12)c1ccccc1F`, the inhibition is -12.4%. Regarding `COc1ccc(S(=O)(=O)N2CCCOC2CNC(=O)C(=O)NC2CCCC2)cc1` (configuration not stated), the inhibition is -10.2%.

As for `COc1cc(NC(=O)c2noc(C)c2[N+](=O)[O-])c(OC)cc1Cl`, the inhibition is -2.3%.

`Cc1ccc(NC(=O)C2CCN(C(=O)c3ccco3)CC2)cc1`: the inhibition was -5.8%.

`COc1ccc(Nc2nc(-c3sc(C)nc3C)cs2)c(OC)c1`: the inhibition was 23%. Take `COc1ccc(-c2nnc(SC(C)C(=O)NNC(=O)c3ccc(C)cc3)o2)cc1` (configuration not stated): the inhibition is -2.9%. Regarding `COC(=O)c1ccc(CN2CCCC(CNC(=O)Cc3ccc(OC)cc3)C2)cc1` (configuration not stated), the inhibition was -1%. For `Cc1nc(C(C)NC(=O)c2ccc(OC3CCN(Cc4ccccn4)CC3)cc2)c(C)s1` (configuration not stated), the inhibition was -8.5%. As for `C/C=C/c1ccc(OCC(O)CNCCc2ccc(OC)cc2)c(OC)c1` (configuration not stated), the figure is 11.7%; as for `COc1ccccc1N(CC(O)CN1CCC(C)CC1)S(=O)(=O)c1ccccc1` (configuration not stated), -7.2%. For `Cc1ccc2nc(NC(=O)C3CC3C)sc2c1` (configuration not stated), the inhibition was -7.4%. As to `CCN1CCN(C(=O)c2cc3ccc(OC)cc3[nH]2)CC1`, the inhibition was 10.9%.

`COc1ccccc1Nc1nn2c(=O)c3ccc(C(=O)NCc4cccnc4)cc3nc2s1`: the inhibition is 97.1% (active). The figure for `COc1cc(/C=C2/C(=O)N(c3cccc(Br)c3)N=C2C)cc(OC)c1O` is 6.8%; for `COC(=O)c1cccc(CSC(=S)N2CCCC2)c1` it is -7.9%; for `CC(=O)Nc1ccc(N2C(=O)CSC2c2cccc(Br)c2)cc1` (configuration not stated) it is 1.4%. Turning to `CCOc1cc2[nH]c(=S)n(Cc3ccc(C(=O)NCCN(CC)CC)cc3)c(=O)c2cc1OCC`, the inhibition is -9.2%. Turning to `CSc1ccc(NC(=O)N2CCN(c3nc4ccccc4s3)CC2)cc1`, the inhibition was 5%. As for `CN(CCO)CCOCCOc1cccc2ccccc12`, the figure is -15.7%; as for `COc1ccc(Cl)cc1NC(=O)C/C(C)=N/NC(=O)c1ccc(O)cc1`, -3.4%; as for `CCCN1CCC(NC(=O)CC2C(=O)NCCN2Cc2ccccc2C)CC1` (configuration not stated), -11.6%. On to `CN(C)c1ccc(C(=S)N2CCN(Cc3ccccc3)CC2)cc1`, for which the inhibition is 56.8% (active). With `Nc1c(C(=O)NC2CC2)sc2nc3c(c(-c4ccco4)c12)CC/C3=C/c1ccco1`, the inhibition is 11.4%. On to `CN(C)CCNC(=O)c1cccc(S(=O)(=O)Nc2ccc(F)cc2)c1`, for which the inhibition was -5.8%. Regarding `Cc1ccc(-c2nc3ccccc3s2)cc1NC(=O)c1cc(-n2cnnc2)ccc1Cl`, the inhibition is 63.4% (active). Consider `NC(=O)c1ccc(C(=O)N/N=C/c2cccc(Oc3ccccc3)c2)cc1`, for which the inhibition was -0.5%.

As for `Cc1ccc(CN2C(=O)CC(Nc3ccc(N4CCOCC4)cc3)C2=O)cc1` (configuration not stated), the inhibition was 1.9%. On to `COc1ccc(OC)c2c(C)cc(C)nc12`, for which the inhibition was -3.6%.

Turning to `CC(C)(C)c1ccc2c(c1)OC(C(=O)N/N=C\c1ccc[nH]1)CO2` (configuration not stated), the inhibition was 6.8%. For the molecule `COc1cc(NC(=O)CN2CCN(c3ccccn3)CC2)cc(OC)c1OC`, the inhibition is 6%. On to `COc1ccc(C(CC(=O)Nc2ccccn2)N2Cc3ccccc3C2=O)cc1` (configuration not stated), for which the inhibition is 2.3%. As for `O/N=C/c1ccc2cccc(OCc3ccccc3)c2n1`, the inhibition was -5.4%. For the molecule `CCC1CCCCN1CCCNC(=O)c1cn(C)c2ccc(S(=O)(=O)N3CCOCC3)cc2c1=O` (configuration not stated), the inhibition was -9.8%.

Regarding `COc1ccc(NC2CCCN(C(=O)c3oc(C)cc3C)C2)cc1OC` (configuration not stated), the inhibition was 1.1%. As for `Cc1ccc(CN2CCN(Cc3cccc(C)n3)CC2CCO)cc1` (configuration not stated), the figure is 3.8%; as for `COc1ccccc1N1CCN(S(=O)(=O)c2ccc3c(c2)CC(C)N3C(C)=O)CC1` (configuration not stated), 2.4%; as for `CC1(C)CC(NC(=O)C(c2ccccc2)c2ccccc2)CC(C)(C)N1`, 24%. Regarding `Cn1nc(-c2ccc(C(=O)Nc3ccc(F)cc3)cc2)c2ccccc2c1=O`, the inhibition is 96.2% (active). Regarding `CSCCC1NC(=S)N(Cc2ccccc2)C1=O` (configuration not stated), the inhibition was -5.4%.

Regarding `COc1ccc(S(=O)(=O)NCC2CCCN(Cc3cn(C)nc3C)C2)cc1` (configuration not stated), the inhibition is 0.5%.

For `CN(Cc1ccccn1)C(=O)C1CCC(=O)N(CCc2ccc(Cl)cc2)C1` (configuration not stated), the inhibition is -11.4%.

As for `O=C(Nc1ccnn1C1CCN(C2CCCC2)CC1)c1ccccc1`, the inhibition was -11.4%. For `CC1CCN(CCc2nc3cc(NC(=O)C(C)C)ccc3n2C)CC1`, the inhibition was 9.3%.

For `CC(C(=O)Nc1cccc(S(=O)(=O)N2CCOCC2)c1)N1CCN(C)CC1` (configuration not stated), the inhibition is -1.7%.

Consider `CCCCN1C(=O)/C(=C2\SC(N3CCOCC3)=NC2=O)c2ccccc21`, for which the inhibition is 1.9%.

In the case of `FC(F)(F)c1cccc(NC(=S)N2CCCC2)c1`, the inhibition was 12%. As for `Cc1ccc(-n2cccc2/C=C2\C(=N)N3N=C(c4ccco4)SC3=NC2=O)cc1`, the figure is 98.9% (active); as for `COc1cccc(NC(=O)NCCN2CCCCC2)c1`, -15.8%.
